# Data reported in the OligoGym collection.
# Target: CORIN
# Experiment: pooled miR-30 sensor sort-seq; sequence = guide strand
# Settings: shRNA
# Also: reference of the scale not given here.
row,Sequence,sensor-assay potency score (higher = more potent)
1,TAAATCTGTCTTTTAATCCATT,-1.02
2,ATGATCTTGATATACATCCAGA,-1.55
3,TTGAGTATGTAGCTACAACTGT,-0.57
4,TTTATTGCTGTCTTTTATCAGT,-0.911
5,TATTTGTAAGAATAACATCGGA,-0.524
6,TTGATTGTCTGAATTTTCCTCT,0.641
7,TAAAATTGCAGGTAGTATCTAT,0.492
8,TTGAACTTTCATACAATCGTGA,0.765
9,TTAAACATGTAAATTATCTTGG,0.389

# Target: CORO2B
# Experiment: as above
# Settings: shRNA
row,Sequence,sensor-assay potency score (higher = more potent)
1,TTTCTAATAAATCTATTCCGTT,-1.03
2,TTGTCGTGCACATTCTTGGTGA,-0.294
3,ATCTGTCTTGTGTTCCACCTGG,-0.685
4,TAATGCATCTAGTAGATCCTAG,0.537
5,TTGTAGTCGTAGCCAGCGCTGA,-0.89
6,TTTTCTAATAAATCTATTCCGT,-0.324
7,TTCTTGTCCTTGCACGTGGTGG,-1.22
8,TTGTAGAAGCGGAACACCTCGC,-0.204
9,TAGAAGCGGAACACCTCGCAGG,-0.524
10,TAGACATTCCGGAACTTGGAGC,-1.06
11,TTCTAATAAATCTATTCCGTTG,-0.9
12,TATTTCAATTCTATCCTTGGGA,0.222

# Target: COX10
# Experiment: as above
# Settings: shRNA
row,Sequence,sensor-assay potency score (higher = more potent)
1,TTCTTTGTCCTATTCATGTTTG,-0.705
2,TTCAGTGGTGTGTAGCAGCAGG,-0.511
3,ATAATCTTGTTCTAAACCCAGC,-0.854
4,TTTCTGCTTTGGCTTGACCTGA,-0.722
5,TATTGAGTCTTCAATTACTGAG,-0.782
6,TAACCGTATTTGGTAACCGAGA,-1.58
7,TATTGTTAGAAGGACTATGGTT,-0.28
8,TCTGCGTCCACGTAGAAGCGGA,-0.792
9,TACCACAACATGCTCGCCTGGC,-0.0841
10,TACACTTGCAGCTTCATCTCTT,1.01
11,TGATTTTGGATAGTCGAGCCAA,-0.198
12,TTGAAATGAGGAAACTGCCAGG,-0.59
13,TTGTATTCACTGACTGAGCTGA,-0.0577
14,TCTAGTTCTATCAATTCCTTTT,-0.971
15,TTTTAGAAGGAACTGCTTCCAA,-0.134
16,TTTAGAAGGAACTGCTTCCAAC,-0.611
17,TGCAGTGGTACTTACAACCAGA,-1.05
18,TTGTTTAACTCTCCCACCCCGA,-0.416
19,TGATTGGATGTTATCTACCTAC,-0.498
